Measured values reported in PubChem BioAssay AID1053122 (Broad Institute, 2014).
Potency and affinity values are given separately. Activity calls are given as the source filed them.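 How the source made its calls: active means CTGF level falls with dose and the fitted half-maximal dose is at most twice the top valid dose; inconclusive means flat fit with 30 to 70% drop, or a poor fit; inactive means the rest.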

assay: YAP1 pathway inhibition via CTGF transcript levels, dose response, cell-based, DLD1 colon cancer, RT-qPCR, cherry-pick (AID 1053122); settings: DLD1 CTGF mRNA (YAP1 pathway), 24 h; series mostly up to 26 µM

outcome, inactive:
O=C(Nc1ccc2c(c1)[C@H]1C[C@@H](CC(=O)N3CCc4ccccc4C3)O[C@H](CO)[C@H]1O2)c1ccc2c(c1)OCO2
COc1ccccc1C#Cc1ccc([C@H]2[C@H](CO)N3CCCCN(C(=O)C4CCC4)C[C@@H]23)cc1
COc1ccc2c3c(n(C)c2c1)[C@@H](CO)N(Cc1ccncc1)CC31CN(C(=O)Nc2cccc(F)c2)C1
O=S(=O)(c1ccccc1)N1CCCCN2[C@H](C1)[C@@H](c1ccc(C#CC3CCCC3)cc1)[C@@H]2CO
COc1ccccc1S(=O)(=O)N1CC[C@@H]2[C@H]1c1cc(-c3cccc(C#N)c3)ccc1N(C)[C@H]2CO
COc1cccc(-c2ccc([C@@H]3[C@@H](C#N)N(C(=O)Cc4ccncc4)[C@@H]3CO)cc2)c1
CO[C@@H]1CN(C)C(=O)c2cc(NS(=O)(=O)c3ccccc3C)ccc2OC[C@@H](C)N(S(=O)(=O)c2ccccc2)C[C@H]1C
C[C@@H]1CN([C@@H](C)CO)C(=O)Cc2cc(NC(=O)C3CCCCC3)ccc2O[C@@H]1CN(C)Cc1ccc(Cl)c(Cl)c1
CC(C)(C)[S@@](=O)N1Cc2cc(C(=O)NCCc3ccncc3)nc(-c3cccc(-c4cccc(C#N)c4)c3)c2[C@H]1CCO
O=C([C@H]1[C@H](CO)[C@H]2Cn3c(ccc(-c4ccc(F)cc4)c3=O)[C@H]2N1Cc1cocn1)N1CCCCC1
CC(C)(C)S(=O)N1Cc2cc(C(=O)NCc3ccc4c(c3)OCO4)nc(-c3cccc(-c4cccc(F)c4)c3)c2[C@@H]1CCO (some centres undefined)
C[C@@H]1CN([C@@H](C)CO)C(=O)CCCn2nncc2CO[C@@H]1CN(C)C(=O)c1cc(-c2ccccc2)on1
COc1ccc([C@H]2C/C=C\C[C@@H](c3ccc4c(c3)OCO4)NC(=O)[C@@H](c3ccccc3)CC(=O)N2)c(OC)c1
CN1C(=O)c2cc(NS(=O)(=O)c3ccccc3F)ccc2OC[C@@H]2O[C@@H](CC(=O)NC3Cc4ccccc4C3)CC[C@@H]21
CC(=O)N1CCCCN2[C@@H](CO)[C@H](c3ccc(-c4ccccc4)cc3)[C@@H]2C1
Cc1ccccc1-c1ccc([C@H]2[C@@H](CO)N3CCCCN(S(=O)(=O)Cc4ccccc4)C[C@@H]23)cc1
O=S(=O)(Cc1ccccc1)N1CC2(C1)[C@H](c1ccccc1)[C@H](CO)N2CC1CCCC1
CN(C)C(=O)c1ccc(-c2cccc(-c3nc(C(=O)NCc4ccccc4)cc4c3[C@@H](CCO)N([S@](=O)C(C)(C)C)C4)c2)cc1
CC(C)(C)[S@](=O)N1Cc2cc(C(=O)NCCc3ccncc3)nc(-c3cccc(-c4cccc(C#N)c4)c3)c2[C@@H]1CCO
C[C@@H]1CN([C@H](C)CO)C(=O)c2cccc(NC(=O)c3nc4ccccc4s3)c2O[C@H]1CN(C)C(=O)Nc1ccc2c(c1)OCO2
CCCNC(=O)N1[C@H](C#N)[C@@H](c2ccc(C#Cc3cccc(F)c3)cc2)[C@@H]1CO
C[C@@H]1CC=CC[C@@H](c2cccc(Cl)c2)NC(=O)[C@@H](Cc2ccccc2)N(C)C(=O)c2ccccc2O1 (mixture of isomers)
O=C(Nc1ccc2c(c1)[C@H]1C[C@@H](CC(=O)N3CCc4ccccc4C3)O[C@@H](CO)[C@H]1O2)c1ccc2c(c1)OCO2
COc1ccc(S(=O)(=O)Nc2ccc3c(c2)C(=O)N([C@@H](C)CO)C[C@H](C)[C@@H](CN(C)S(=O)(=O)c2ccc(Cl)cc2)OCCCC[C@@H](C)O3)cc1
O=C(CC1CC1)N1CC(=O)N2[C@@H](CO)[C@H](c3ccc(/C=C/c4ccccc4)cc3)[C@@H]2C1
C[C@@H]1CN([C@H](C)CO)S(=O)(=O)c2ccc(C#Cc3ccccc3F)cc2O[C@@H]1CN(C)C(=O)Cc1cccnc1
C/C=C/c1cccc(-c2nc(C(=O)Nc3nccs3)cc3c2[C@@H](CCO)N(C(=O)NC(C)C)C3)c1
Cc1ccc(S(=O)(=O)Nc2ccc3c(c2)C(=O)N([C@H](C)CO)C[C@@H](C)[C@H](CN(C)S(=O)(=O)c2cccs2)OCCCC[C@@H](C)O3)cc1
C[C@@H]1CN([C@H](C)CO)C(=O)c2ccccc2-c2ccccc2CO[C@@H]1CN(C)Cc1ccc2c(c1)OCCN2C
